Measured values: PubChem BioAssay (NCI)
This is part of a sample that, as a whole, favours compounds with a hit. Of some 83,000 tested, about 20% had one in any assay.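 Values shown are percent growth following 48 h exposure of cells in 96-well plates to a single concentration of compound; below 10 was considered active.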 Active and inactive are the calls of the source.

Tests used:
Assay in all cases: NCI-60 one-dose screen, 48 h (100 = growth as untreated, 0 = no growth, -100 = all killed)
Conditions in all cases: 10 µM
NCI-H23 lung = tested on: NCI-H23 lung
NCI-H226 lung = tested on: NCI-H226 lung
NCI-H322M lung = tested on: NCI-H322M lung
HOP-62 NSCLC = tested on: HOP-62 NSCLC
NCI-H460 lung = tested on: NCI-H460 lung
HOP-92 NSCLC = tested on: HOP-92 NSCLC
NCI-H522 lung = tested on: NCI-H522 lung
A549/ATCC NSCLC = tested on: A549/ATCC NSCLC
786-0 renal = tested on: 786-0 renal
COLO 205 colon = tested on: COLO 205 colon

Measured: growth

CNCc1cccc2c1OCCCCCC[C@@](C)(O)CC1(CC1)S(=O)(=O)c1ccc(cc1)-c1cnc(N)c(n1)C(=O)N2
active: NCI-H23 lung -95.4% | NCI-H226 lung -75.7% | NCI-H322M lung -96.8% | HOP-62 NSCLC -84.3% | NCI-H460 lung -74.8% | HOP-92 NSCLC -67.8% | NCI-H522 lung -87.2% | A549/ATCC NSCLC -79.5% | 786-0 renal -82.9% | COLO 205 colon -89.9%

COc1cc(NC(=O)c2cc(-c3ccc(F)cc3F)ccc2O)cc(OC)c1OC
inactive: NCI-H23 lung 26.2% | NCI-H226 lung 50.9% | NCI-H322M lung 38.4% | HOP-62 NSCLC 24% | NCI-H460 lung 22.5% | A549/ATCC NSCLC 37.1% | 786-0 renal 54% | COLO 205 colon 116%
active: HOP-92 NSCLC -11.8% | NCI-H522 lung 7.09%

O=C(c1ccccc1)n1ccc(-c2cc3cc(Br)ccc3oc2=O)n1
active: NCI-H460 lung 9.4% | NCI-H522 lung 1.16%
inactive: NCI-H23 lung 19% | NCI-H226 lung 27.5% | NCI-H322M lung 31.1% | HOP-62 NSCLC 20% | HOP-92 NSCLC 34.7% | A549/ATCC NSCLC 33.9% | 786-0 renal 16.1% | COLO 205 colon 11%

O=S(=O)(Nc1ncccn1)c1ccc(-n2c(-c3ccccc3)nc(-c3ccccc3)c2-c2ccccc2)cc1
inactive: NCI-H23 lung 95.4% | NCI-H226 lung 87.8% | NCI-H322M lung 96.4% | HOP-62 NSCLC 100% | NCI-H460 lung 88.1% | HOP-92 NSCLC 109% | NCI-H522 lung 94.4% | A549/ATCC NSCLC 89.7% | 786-0 renal 88% | COLO 205 colon 130%

Nc1cccnc1/C=N/NC(=S)NCCNC(=O)c1ccc(-n2nc(-c3ccccc3O)nc2-c2ccccc2O)cc1
inactive: NCI-H322M lung 19.3% | HOP-62 NSCLC 22.1% | NCI-H460 lung 37.6% | A549/ATCC NSCLC 15% | COLO 205 colon 15.1%
active: NCI-H23 lung -1.31% | NCI-H226 lung 2.65% | HOP-92 NSCLC -2.21% | NCI-H522 lung 4.39% | 786-0 renal -1.51%

CCCCCCCCCCCCCCCCCCCC(=O)NCCc1c[nH]c2ccc(O)cc12
active: NCI-H522 lung -13.2%
inactive: NCI-H23 lung 103% | NCI-H226 lung 87.6% | NCI-H322M lung 114% | HOP-62 NSCLC 144% | NCI-H460 lung 101% | HOP-92 NSCLC 148% | A549/ATCC NSCLC 90.8% | 786-0 renal 100% | COLO 205 colon 147%

COc1ccc2c3nc4cc(C)c(C)cc4nc3n(CCN(C)C)c2c1
active: NCI-H23 lung 8.28% | NCI-H322M lung 0.682% | HOP-62 NSCLC 8.8% | NCI-H460 lung -50.6% | NCI-H522 lung -22.4% | A549/ATCC NSCLC -59.8% | 786-0 renal -42.7%
inactive: NCI-H226 lung 12.1% | HOP-92 NSCLC 27.1% | COLO 205 colon 62.5%

COc1cc2c3c(n(CCCN4CCOCC4)c(=O)c2cc1OC)-c1nc2c(cc1C3=O)OCO2
active: NCI-H23 lung 4.12% | NCI-H226 lung 6.34% | HOP-62 NSCLC -12.4% | NCI-H460 lung -15.4% | HOP-92 NSCLC -2.4% | 786-0 renal -6.02%
inactive: NCI-H322M lung 41% | NCI-H522 lung 39.9% | A549/ATCC NSCLC 19% | COLO 205 colon 13%

COc1ccc2ncc(C#Cc3cncc(C(=O)Nc4ccc(CN5CCN(C)CC5)c(C(F)(F)F)c4)c3)n2n1
active: NCI-H23 lung -80.9% | NCI-H226 lung -68.4% | NCI-H322M lung -98% | HOP-62 NSCLC -61% | NCI-H460 lung -75.3% | HOP-92 NSCLC -72% | NCI-H522 lung -65.5% | A549/ATCC NSCLC -51.7% | 786-0 renal -55.7% | COLO 205 colon -63.8%

CCCCCc1ccc(S(=O)(=O)Nc2cc(-c3csc(N(C)C(C)=O)n3)ccc2N2CCN(C)CC2)cc1
inactive: NCI-H23 lung 44.3% | NCI-H226 lung 37.4% | NCI-H322M lung 63.6% | HOP-62 NSCLC 54.2% | NCI-H460 lung 23.6% | NCI-H522 lung 32.8% | A549/ATCC NSCLC 57.7%
active: HOP-92 NSCLC -12.9% | 786-0 renal 8.85% | COLO 205 colon -65.6%

CC1=C(C(=O)OC(C)C)C(c2ccc(O)cc2)NC(=S)N1 (stereo not given)
inactive: NCI-H23 lung 98.8% | NCI-H226 lung 99.2% | NCI-H322M lung 102% | HOP-62 NSCLC 104% | NCI-H460 lung 124% | HOP-92 NSCLC 112% | NCI-H522 lung 93.1% | A549/ATCC NSCLC 109% | 786-0 renal 95.7% | COLO 205 colon 119%

COc1ccccc1C(=O)NNC(=O)CSc1nc2c(c(=O)[nH]1)CCCC2
inactive: NCI-H23 lung 91.4% | NCI-H226 lung 83.6% | NCI-H322M lung 103% | HOP-62 NSCLC 93.5% | NCI-H460 lung 111% | HOP-92 NSCLC 86.2% | NCI-H522 lung 104% | A549/ATCC NSCLC 106% | 786-0 renal 115% | COLO 205 colon 113%

CCN1CCN(c2ccc(NC(=O)Nc3ccc4c(c3F)CCN4c3ccnc(C(=O)NC)c3)cc2C(F)(F)F)CC1
inactive: NCI-H226 lung 95% | NCI-H322M lung 90.5% | HOP-92 NSCLC 82.3% | NCI-H522 lung 110% | COLO 205 colon 120%
active: NCI-H23 lung -79.4% | HOP-62 NSCLC -49.3% | NCI-H460 lung -87.6% | A549/ATCC NSCLC -81.4% | 786-0 renal -95.9%

CC1(C)CC[C@]2(C(=O)N3CCOCC3)CC[C@]3(C)C(=CC[C@@H]4[C@@]5(C)CC[C@H](NCO)C(C)(C)[C@@H]5CC[C@]43C)[C@H]2C1
active: NCI-H23 lung -88.1% | NCI-H226 lung -88.3% | NCI-H322M lung -97.8% | HOP-62 NSCLC -73.8% | NCI-H460 lung -92.7% | HOP-92 NSCLC -64.3% | NCI-H522 lung -79.8% | A549/ATCC NSCLC -85.8% | 786-0 renal -88.2% | COLO 205 colon -72.7%

O=C(NO)c1ccc(Cn2ccc3c(NCc4ccccc4)ncnc32)cc1
active: NCI-H23 lung -74.3% | HOP-92 NSCLC -19% | NCI-H522 lung -51.5% | COLO 205 colon -60.1%
inactive: NCI-H226 lung 23.8% | NCI-H322M lung 30.2% | HOP-62 NSCLC 12.7% | NCI-H460 lung 11.1% | A549/ATCC NSCLC 28.1% | 786-0 renal 22.7%

COc1cc(/C=C/C(=O)c2ccc(C(F)(F)F)cc2)ccc1Oc1nc(Nc2ccc(F)cc2)nc(N(C)C)n1
inactive: NCI-H23 lung 64.6% | NCI-H226 lung 71.7% | NCI-H322M lung 82.8% | HOP-62 NSCLC 102% | NCI-H460 lung 82.7% | HOP-92 NSCLC 81.5% | NCI-H522 lung 76.7% | A549/ATCC NSCLC 78.7% | 786-0 renal 71.8% | COLO 205 colon 134%

N#Cc1c(-c2ccc(Cl)cc2)cc(-c2ccccc2)nc1OCc1ccccc1
inactive: NCI-H23 lung 76.7% | NCI-H226 lung 74.7% | NCI-H322M lung 96.6% | HOP-62 NSCLC 84.9% | NCI-H460 lung 51.9% | HOP-92 NSCLC 90.8% | NCI-H522 lung 69.3% | A549/ATCC NSCLC 73.8% | 786-0 renal 107% | COLO 205 colon 106%

O=C(CS(=O)(=O)c1oc(-c2ccc(Cl)cc2)nc1S(=O)(=O)c1ccc(Cl)cc1)N1CCOCC1
active: HOP-92 NSCLC -25.5% | NCI-H522 lung -14.8%
inactive: NCI-H23 lung 48.9% | NCI-H226 lung 78.2% | NCI-H322M lung 93.5% | HOP-62 NSCLC 84.3% | NCI-H460 lung 107% | A549/ATCC NSCLC 83.7% | 786-0 renal 40.3% | COLO 205 colon 10.5%

COc1ccc(N2N=C(c3ccc4c(c3)OCCO4)CC2c2cccc(NC(=O)CCCNS(=O)(=O)c3ccc(F)cc3)c2)cc1 (stereo not given)
inactive: NCI-H23 lung 85.7% | NCI-H226 lung 74.5% | NCI-H322M lung 75% | HOP-62 NSCLC 89.6% | NCI-H460 lung 64.8% | HOP-92 NSCLC 81.6% | NCI-H522 lung 58.9% | A549/ATCC NSCLC 61.8% | 786-0 renal 66.6% | COLO 205 colon 84%

COc1ccc(N(C)c2cc(C#N)nc3ccccc23)cc1/C=C/C(=O)NO
active: NCI-H23 lung -83.4% | NCI-H226 lung -39% | NCI-H322M lung 0.0682% | HOP-62 NSCLC -48% | NCI-H460 lung 0.587% | HOP-92 NSCLC -12.2% | NCI-H522 lung -75.4% | A549/ATCC NSCLC 7.16% | 786-0 renal -9.47% | COLO 205 colon -34.2%

Clc1ccc(/C=N/Nc2ncnc3sc4c(c23)CCN(Cc2ccccc2)C4)cc1
inactive: NCI-H23 lung 13.9% | NCI-H322M lung 22.3%
active: NCI-H226 lung -54.2% | HOP-62 NSCLC -33.5% | NCI-H460 lung -75.6% | HOP-92 NSCLC -59.6% | NCI-H522 lung 1.08% | A549/ATCC NSCLC -53.2% | 786-0 renal -84.8% | COLO 205 colon -86.1%

Cc1ccc(C(=O)NNC(=O)CSc2nc3ccccc3c(=O)[nH]2)cc1
inactive: NCI-H23 lung 98.5% | NCI-H226 lung 92.4% | NCI-H322M lung 99.2% | HOP-62 NSCLC 98.8% | NCI-H460 lung 108% | HOP-92 NSCLC 90.6% | NCI-H522 lung 106% | A549/ATCC NSCLC 111% | 786-0 renal 95.2% | COLO 205 colon 97.8%

CCCCCCCCCCCCCCCCCCCC(=O)NCCc1c[nH]c2ccc(OC(=O)NOCCOCCOCCOCCOCCOCCOCCOCCOCCOCCOCCOCCOCCOCCOCCOCCOCCOCCOCCOCCOCCOCCOC)cc12
active: NCI-H23 lung 9.6% | NCI-H226 lung -23.3% | NCI-H322M lung -8.92% | HOP-62 NSCLC -30.7% | HOP-92 NSCLC -17.5% | NCI-H522 lung -83.4% | A549/ATCC NSCLC 8.54% | COLO 205 colon -100%
inactive: NCI-H460 lung 16% | 786-0 renal 35.4%

CC(=O)Nc1ccc(-n2cnc3cc(-c4ccc(NS(C)(=O)=O)cc4)ccc32)cc1
inactive: NCI-H23 lung 61% | NCI-H322M lung 59.1% | HOP-62 NSCLC 75.4% | NCI-H460 lung 33.4% | HOP-92 NSCLC 39.7% | NCI-H522 lung 46.9% | A549/ATCC NSCLC 57% | 786-0 renal 52.3% | COLO 205 colon 63.9%
active: NCI-H226 lung -68.4%

[2H]C([2H])([2H])Oc1ccc2ncc(C#Cc3cncc(C(=O)Nc4ccc(CN5CCN(C)CC5)c(C(F)(F)F)c4)c3)n2n1
active: NCI-H23 lung -80.5% | NCI-H226 lung -65.8% | NCI-H322M lung -98.9% | HOP-62 NSCLC -41% | NCI-H460 lung 2.44% | HOP-92 NSCLC -66.6% | NCI-H522 lung -40.4% | A549/ATCC NSCLC -33% | 786-0 renal -28.6% | COLO 205 colon -62.2%

O=C(COc1ccc(NC(=O)Nc2ccc(Cl)cc2)cc1)N=Nc1c(O)[nH]c2ccc([N+](=O)[O-])cc12
inactive: NCI-H23 lung 21.4% | NCI-H226 lung 22.4% | NCI-H322M lung 53.3% | HOP-62 NSCLC 35.7% | NCI-H460 lung 17.5% | A549/ATCC NSCLC 105% | 786-0 renal 53.6% | COLO 205 colon 23%
active: HOP-92 NSCLC -36.2% | NCI-H522 lung 8.06%
